Screening results as filed in PubChem.
Sampled rows, rich in hits. Any-hit rate of the full collection: about 7%.
D3 antag – qHTS of D3 Dopamine Receptor Antagonist: qHTS; D(3) dopamine receptor (Homo sapiens), P35462; D3R cells, DiscoveRx beta-arrestin luminescence, antagonist mode; stronger effect = lower value; max response, negative = inhibition, %; 360,000 tested, 2.5% active; in the data active = max response below about -50%; inconclusive = no clear call, values can overlap the other calls; also: % is scaled to controls: 0 for no effect and ±100 for the full control effect
Target sequence (P35462 whole entry, looked up): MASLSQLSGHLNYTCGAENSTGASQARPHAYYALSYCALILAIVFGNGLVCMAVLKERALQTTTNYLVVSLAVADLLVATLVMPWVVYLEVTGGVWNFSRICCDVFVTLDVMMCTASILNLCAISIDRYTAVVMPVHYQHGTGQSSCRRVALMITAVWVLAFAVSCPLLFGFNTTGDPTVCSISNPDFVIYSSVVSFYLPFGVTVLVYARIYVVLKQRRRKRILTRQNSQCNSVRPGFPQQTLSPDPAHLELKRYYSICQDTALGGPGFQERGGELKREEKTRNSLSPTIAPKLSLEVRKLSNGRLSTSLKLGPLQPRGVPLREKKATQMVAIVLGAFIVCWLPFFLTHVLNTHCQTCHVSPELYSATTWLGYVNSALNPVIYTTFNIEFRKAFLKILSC
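Cells expressing the human receptor were seeded at 1500 cells/well, incubated overnight at 37 degrees C in 5% CO2, then exposed to library compounds with dopamine controls for 90 minutes at 37 degrees C before luminescent detection.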
S2 tox – Viability Counterscreen for Primary qHTS for Inhibitors of ATXN expression | S2 cells (HEK-293 line with an ATXN2-luciferase reporter) viability, CellTiter-Fluor protease fluorescence, 24 h | Potency, µM (top dose mostly 56.7 µM), usual class: cytotoxic | 400,000 tested, 0.49% active | AID 651635, 2014; also: potency is read from the fitted curve at half-maximal effect; nearly all actives have a fitted effect of over 40% in size
Integrin act MD – qHTS for Activators of Integrin-Mediated Alleviation for Muscular Dystrophy; 350,000 tested, 0.064% active; AID 624291, 2012; Potency, µM (series often up to 38.3 µM), without a hit: at the top dose activation, usual class: activators; alpha7betagal myoblasts, beta-gal FDG fluorescence, 48 h;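 also: potency is read from the fitted curve at half-maximal effect; 100% = response of the positive control SU9516; nearly all actives have a fitted effect of over 60% in size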
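Alpha7betagal+/- myoblasts (passage 13) were plated 16-24 hr, then exposed to compounds (1:260 dilution of DMSO stock) for 48 hours at 37C. After MPER lysis, β-galactosidase reporter activity was read as FDG fluorescence (ex 480/em 540) after 30 minutes.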
ATXN2 expr inh – Primary qHTS for Inhibitors of ATXN expression; HEK-293 ATXN2-luciferase reporter, luminescence, 24 h; 360,000 tested, 0.72% active; AID 1745845, 2022; Potency, µM (highest dose often 57 µM), without a hit: top-dose activity change, negative = inhibition, most hits filed as inhibitors; also: potency is read from the fitted curve at half-maximal effect; % is scaled to controls: 0 for no effect and ±100 for the full control effect; nearly all actives have a fitted effect of over 55% in size
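qHTS (up to 57 uM final) was run with 24 h compound exposure of reporter cells at 37 °C. Each well was multiplexed: SteadyGlo luminescence measured ATXN2-luciferase expression after a fluorogenic Gly-Phe-AFC viability readout (25 uM final).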
IL-1B inflam inh – qHTS for Inhibitors of Inflammasome Signaling: IL-1-beta AlphaLISA Primary Screen. THP-1 LPS/ATP IL-1B secretion, AlphaLISA, 16 h; stronger effect = lower value. activity change, % at 57.5 µM. 360,000 tested, 4.7% active. AID 743279, 2014; in the data active = activity change below about -50%; inconclusive = mostly about -30% to -49%; also: % is scaled to controls: 0 for no effect and ±100 for the full control effect
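Secreted IL-1B measured by AlphaLISA bead assay after 16 h compound exposure of THP-1 cells; compounds (final up to 57.5 uM) added 1 h before LPS (250 ng/mL) and ATP (1.25 mM) stimulation; lower signal means less secretion.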
D3 ag – qHTS of D3 Dopamine Receptor Agonist: qHTS. 410,000 tested, 0.58% active. D3R DiscoveRx beta-arrestin cells, luminescence, 90 min. max activation, %. D(3) dopamine receptor (Homo sapiens), P35462; in the data active = max activation above about 30%; also: 0% is about no effect
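Cells at 1500/well, incubated overnight, then treated with pinned compounds (dopamine as control) for 90 min at 37 degrees C. DiscoveRx reagent added for 30 - 60 minutes at room temperature; luminescence read.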
Active calls of the source: *; i = inactive; ? = inconclusive; . = no result given; [ ] = remark or other dose. Unless noted, calls follow the shape of the dose curve; as a rule, active = well fitted curve in the direction sought with a large enough effect; inconclusive = small, poorly fitted or top-dose-only effect, or another doubt; inactive = no such curve, though single readings can be large; an effect the other way counts as inactive or inconclusive.

SMILES | D3 antag | S2 tox | Integrin act MD | ATXN2 expr inh | IL-1B inflam inh | D3 ag
Cc1ccc2cc(CN(CCCN3CCOCC3)C(c3nnnn3Cc3ccco3)C(C)C)c(=O)[nH]c2c1C (stereo not given) | 23 | i | -10% | -6% | -9 | -21
NC(c1ccccc1)c1csc(NC(=O)NCCc2ccccc2)n1 (stereo not given) | ? | i | . | -22% | -63* | -6
Cc1ccc(NC(=O)CN(C)C(=O)c2ccc(Cl)nc2)cc1 | -84* | i | 21% | 1% | -3 | -16
CCCCCC1CC(CC(=O)NC(=S)Nc2ccccc2Cl)C(=O)O1 (stereo not given) | 2 | i | 7% | -16% | 10 | 1
C=Cc1ccc(Cn2c(C(=O)O)c(CNCc3ccc(F)cc3)c3ccc(C)cc32)cc1 | . | 18µM* | . | ? | . | 0
Cc1ccc(SCc2ccc(C(=O)N3CCCC3)cc2)cc1 | 9 | i | -49% | 16% | -3 | 3
COc1ccc2oc(=O)c(C(=O)NCCc3c(C)[nH]c4ccc(Br)cc34)cc2c1 | . | i | . | -15% | . | 3
CC(=O)c1ccc(Nc2nc(C(N)Cc3ccc(C(F)(F)F)cc3)cs2)cc1 (stereo not given) | 15 | i | . | 0% | ? | 6
O=C(Nc1nnc(C2CC2)s1)c1ccc(Cl)c(S(=O)(=O)N2CCc3ccccc3C2)c1 | 0 | i | -16% | -18% | -22 | 41*
Cc1ccc2c(c1)[C@@H]1[C@H](CO2)[C@H](c2ccccc2)[C@@]2(C)C(=O)N[C@H](C)C(=O)N12 | 8 | i | -21% | 1% | 4 | 31*
CC(=O)Oc1ccc(C(c2ccc(OC(C)=O)cc2)c2ccccn2)cc1 | -13 | i | . | 5% | -77* | 3
Cc1cc(C(=O)CN2C(=O)NC(CC(C)C)C2=O)c(C)n1C1CC1 (stereo not given) | 2 | i | 6% | 59% | 1 | 7
Cc1ccccc1NC(=O)c1cn(-c2ccccc2)nc1-c1ccccc1 | 4 | i | -12% | -4% | ? | -15
COc1cc(/C=N/N(c2ccccc2)c2ccccc2)ccc1O | 22 | i | -57% | ? | ? | 12
CCCCOc1ccc(/C=C(\C#N)C(=O)NC2CC2)cc1 | 3 | i | -5% | -7% | -17 | -4
COc1cccc(-n2ccnc2SCC(=O)Nc2nc3ccc(C)cc3s2)c1 | . | i | . | 3% | . | -9
CN(CCCNC(=O)c1cc2c(Cl)nc3ccccc3c2s1)Cc1ccccc1 | ? | ? | -60% | ? | -82* | -12
Cc1cccc(Cn2nc(C)cc2NC(=O)Cn2cc([N+](=O)[O-])cn2)c1 | 35 | i | -29% | 5% | 26 | 11
CCOC(=O)[C@]12Cc3c(cc(OC)c(OC)c3OC)[C@H]1N(C1CCCCC1)C(=O)c1cc(OC)ccc12 | 6 | 14µM* | . | ? | -118* | -4
Cc1ccc([N+](=O)[O-])c(OCC(O)CNC(C)(C)C)c1 (stereo not given) | -12 | i | -25% | . | 0 | -21
Cc1[nH]c2ccccc2c(=O)c1C(=O)/C=C/c1ccccc1 | ? | 14µM* | -45% | 11µM* | -101* | -5
Cc1ccc(C)c(S(=O)(=O)N/N=C/c2ccc(F)cc2)c1 | 9 | i | -1% | . | 2 | 1
Cc1ccnc(NC(=O)CCC(=O)N(Cc2ccco2)C(C(=O)NC(C)C)c2ccc(F)cc2)c1 (stereo not given) | -21 | i | -24% | 0% | 8 | -7
CC1CCc2sc(C(=O)NC3CCN(Cc4ccccc4)CC3)cc2C1 (stereo not given) | -95* | i | -64% | -31% | -59* | -19
O=C(Nc1cccc(Cl)c1)C1CCCN(c2ncnc3c2nc2n3CCCCC2)C1 (stereo not given) | . | ? | . | ? | . | -9
SMILES | D3 antag | S2 tox | Integrin act MD | ATXN2 expr inh | IL-1B inflam inh | D3 ag
Cc1cc(C)cc(NC(=O)C(OC(=O)C2=COCCO2)c2ccccc2)c1 (stereo not given) | -13 | i | 20% | 26% | -16 | 5
O=C(NCC1CCCO1)c1cc2c(=O)[nH]c3ccccc3c2s1 (stereo not given) | 18 | i | -17% | -25% | -6 | 1
Cc1cc(C)c(C#N)c(SCC(=O)Nc2ccc(S(=O)(=O)Nc3onc(C)c3C)cc2)n1 | -54* | i | -14% | -2% | 0 | 4
CN(C)c1ccc(C=c2c3ccccc3n3c2cc(-c2ccccc2)[n+]3C)cc1 | ? | 6µM* | -54% | ? | -102* | -11
Cn1cccc1C(=O)c1ccc(Cl)cc1Cl | -19 | i | 1% | -2% | -7 | 6
COc1ccc(C)cc1S(=O)(=O)N1c2ccc(C)cc2C2CN(C)CCC21 (stereo not given) | -5 | i | -65% | 0% | -24 | -11
Cc1ccc2c(c1)C1CN(C)CCC1N2C(=O)c1cccc(S(=O)(=O)N(C)C)c1 (stereo not given) | -15 | i | -14% | -15% | 0 | -7
Cc1nc2sccn2c1-c1csc(NCc2ccccc2)n1 | 13 | i | -43% | 6% | -73* | 20
CCOC(=O)C1(Cc2ccccc2)CCN(Cc2csc(C(C)=O)c2)CC1 | -28 | i | -1% | -37% | -61* | -12
O=C(CN1CCN(c2ccc(Cl)cc2)CC1)NCc1ccccc1 | 15 | i | -40% | -21% | -61* | 2
COc1ccc(CCNC(=O)CCCC(=O)n2nc(C)c3ccccc32)cc1OC | -1 | i | 0% | 2% | -10 | 4
CC(=O)Nc1c(Cl)cc(Cl)c2c1Cc1cc(Cl)ccc1-2 | 9 | i | -7% | -7% | 34 | 10
Cc1ccc(NC(=O)c2c(C(=O)Nc3ccccc3)sc3nc(C)cc(=O)n23)c(C)c1 | . | i | . | 9% | . | 3
CC(=O)c1ccc(-n2c(-c3cc(-c4ccco4)[nH]n3)n[nH]c2=S)cc1 | -84* | i | 30% | -10% | -16 | -10
NC(COCc1ccccc1)c1csc(Nc2cc(NCCCO)ncn2)n1 (stereo not given) | -21 | i | . | 16% | -29 | 6
O=C(Nc1ccc(CN2CCOCC2)cc1)c1cccc(F)c1 | -9 | i | -17%[7.66 µM] | 24% | 9 | 0
OCCC1CN(Cc2cc3c(cc2Cl)OCO3)CCN1C1CCCCC1 (stereo not given) | -12 | i | -1% | -18%[11.3 µM] | -4 | -11
CCN1CCN(Cc2cccc(Oc3ccc(Cl)cc3)c2)CC1 | -63* | i | -35% | -24% | -27 | -32
COc1ccc(C(=O)C=Cc2cccs2)c(O)c1 | 0 | i | -17% | 41% | -54* | -8
O=[N+]([O-])c1ccc(N/N=C/c2cn(-c3ccccc3)nc2-c2ccccc2)cc1 | ? | i | -24% | -2% | 1 | -11
